In paper PMC5540273 (PLoS ONE, 2017):

Tests used:
Settings in all cases: concentration: 1 μM, replicates: in singlicate; n = 1
PRKR = tested on: T1, PRKR
T1 construct: gene EIF2AK2

PRKX = tested on: PRKX
PRP4 = tested on: PRP4
PYK2 = tested on: T2, PYK2
T2 construct: gene PTK2B

QSK = tested on: QSK
RAF1 = tested on: RAF1
RET = tested on: RET
RIOK1 = tested on: RIOK1
RIOK2 = tested on: RIOK2
RIOK3 = tested on: RIOK3
RIPK1 = tested on: RIPK1
RIPK2 = tested on: RIPK2
RIPK4 = tested on: RIPK4
RIPK5 = tested on: RIPK5
ROCK1 = tested on: ROCK1
ROCK2 = tested on: ROCK2
ROS1 = tested on: ROS1
[1] = tested on: RPS6KA4(Kin.Dom.1-N-terminal)
[2] = tested on: RPS6KA4(Kin.Dom.2-C-terminal)
[3] = tested on: RPS6KA5(Kin.Dom.1-N-terminal)
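Note: KINOMEscan kinase panel screen.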

SMILES	%Inh (PRKR) [%]	%Inh (PRKX) [%]	%Inh (PRP4) [%]	%Inh (PYK2) [%]	%Inh (QSK) [%]	%Inh (RAF1) [%]	%Inh (RET) [%]	%Inh (RIOK1) [%]	%Inh (RIOK2) [%]	%Inh (RIOK3) [%]	%Inh (RIPK1) [%]	%Inh (RIPK2) [%]	%Inh (RIPK4) [%]	%Inh (RIPK5) [%]	%Inh (ROCK1) [%]	%Inh (ROCK2) [%]	%Inh (ROS1) [%]	%Inh [1] [%]	%Inh [2] [%]	%Inh [3] [%]
COc1cc2ncnc(Nc3ccc(OCc4ccccc4Br)c(Cl)c3)c2cc1OC.Cl [GI261590]	0	0	0	32	0	21	14	29	0	10	0	86	7	0	16	27	4	9	0	0
C[C@@H]1CCN(C(=O)CO)C[C@@H]1N(C)c1ncnc2[nH]ccc12	0	7	0	0	0	0	0	0	0	0	0	0	0	12	16	23	0	88	0	0
COc1ccc(NC(=O)c2ccc(-c3cc(-c4nnc(C)o4)ccc3C)cc2)cc1 [GW595885]	0	5	18	0	21	6	28	12	0	0	0	0	9	0	10	13	0	0	0	12
Cl.Fc1ccccc1COc1ccc(Nc2ncnc3ccc(-c4nnc(C(F)(F)F)o4)cc23)cc1Cl [GW424170]	0	0	16	14	0	7	0	22	0	18	9	28	0	0	10	4	11	10	0	6
Cl.Cl.c1ccc(-c2cc3ccncc3cc2OC2CCNCC2)cc1 [GSK1122999]	0	34	0	10	7	12	28	33	0	45	31	17	9	1	94.6	91.6	33	11	39	27
Fc1cccc(COc2ccc(Nc3ncnc4sc(-c5ccc[nH]5)cc34)cc2Cl)c1 [GW707818]	3	4	25	0	0	18	14	22	0	40	34	31	0	16	27	21	8	10	0	99.9
CNc1nccc(-c2c(-c3ccc(F)cc3)ncn2C2CCN(C)CC2)n1 [SB-222903]	11	0	0	0	0	0	0	0	0	3	3	40	0	2	56	0	0	15	0	0
CC(C)(C)c1ccc(-n2cnc3c(N)ncnc32)cc1 [SKF-97263]	0	19	7	4	0	0	8	22	26	23	1	0	16	14	0	0	15	0	2	19
Clc1cc(Nc2ncnc3cc[nH]c23)ccc1OCc1ccccn1	0	13	19	9	0	17	17	24	42	0	0	27	23	31	0	0	6	9	11	3
COc1ccc(Nc2nccc(N3CCC(NC(=O)Nc4ccc5c(c4)OCO5)C3)n2)cc1 (stereo not drawn) [GSK1379745]	0	19	23	27	8	22	9	28	5	35	0	0	0	0	12	9	34	13	0	0
Cl.c1ccc(Cn2ncc3cc(Nc4ncnc5ccccc45)ccc32)cc1 [GW273749]	0	4	15	0	10	16	13	39	0	19	7	74	8	6	12	21	10	3	0	8
Clc1ccc(-c2cc(-c3c[nH]nc3-c3ccccn3)ccn2)cc1 [GW681251]	11	12	9	0	0	4	27	19	2	0	0	37	0	0	0	12	0	2	0	6
CCc1nc(-c2cccc(C)c2)c(-c2ccnc(NC(=O)c3ccccc3)c2)s1	0	0	10	11	0	22	0	14	8	4	0	52	42	0	35	0	0	0	8	3
COC(=O)c1c(-c2ccccc2)c2cc(Cl)ccc2c(=O)n1Cc1ccc(S(C)(=O)=O)cc1	0	16	1	0	0	49	2	0	29	0	0	0	13	4	6	0	0	0	5	8
NC(=O)c1sc(-n2cnc3ccccc32)cc1OCc1ccccc1F [GSK1024306]	0	3	2	40	0	0	24	77	79	65	0	13	0	0	85	86	4	17	0	17
CC(=O)Nc1n[nH]c2ncc(-c3ccccc3)cc12 [SB-548492]	8	0	1	12	21	0	0	38	17	31	8	0	24	33	3	1	22	9	17	3
Cl.O=S(=O)(c1cccc(F)c1)c1ccc(Nc2ncnc3cc(Br)sc23)cc1Cl [GSK306886]	0	24	13	0	0	10	97.9	9	3	22	29	42	0	16	9	14	12	16	0	0
CSc1ccc(NC2=C(c3ccccc3Cl)C(=O)NC2=O)cc1 [SB-342411]	0	0	0	0	8	15	14	16	0	0	0	32	6	0	0	0	0	0	0	5
Clc1cccc(-c2nc(Nc3ccncc3)c3ccccc3n2)c1 [GW873004]	0	12	50	4	0	46	0	40	0	46	25	10	0	0	0	0	20	51	1	32
CC(C)(C)OC(=O)NC1CCCN(c2cc(-c3ccc4c(N)n[nH]c4c3)nc(N)n2)C1 (stereo not drawn) [GSK2286096]	0	21	0	0	5	7	0	23	27	23	0	8	14	0	0	0	0	0	0	0
CCC(CC)(CC)n1cnc2c(N)ncnc21 [SKF-97620]	0	0	14	7	27	7	4	21	8	0	0	1	41	25	44	0	0	24	13	14

SMILES	%Inh (PRKR) [%]	%Inh (PRKX) [%]	%Inh (PRP4) [%]	%Inh (PYK2) [%]	%Inh (QSK) [%]	%Inh (RAF1) [%]	%Inh (RET) [%]	%Inh (RIOK1) [%]	%Inh (RIOK2) [%]	%Inh (RIOK3) [%]	%Inh (RIPK1) [%]	%Inh (RIPK2) [%]	%Inh (RIPK4) [%]	%Inh (RIPK5) [%]	%Inh (ROCK1) [%]	%Inh (ROCK2) [%]	%Inh (ROS1) [%]	%Inh [1] [%]	%Inh [2] [%]	%Inh [3] [%]
O=c1cc(N2CCOCC2)nc2n(Cc3cccc(Cl)c3)ccn12 [GSK2296823]	0	33	4	4	0	6	87	17	10	0	0	0	19	0	0	0	0	6	0	10
CS(=O)(=O)CCNCc1ccc(-c2ccc3ncnc(Nc4ccc(OCc5ccccc5)c(Cl)c4)c3c2)o1.Cl [GW574783]	0	17	12	0	2	19	0	32	6	0	9	79	0	0	22	21	0	32	0	28
Nc1nc(-c2cccnc2)c(-c2ccnc3ccccc23)s1 [GW684083]	0	31	19	16	5	11	0	30	38	0	0	10	0	2	44	32	25	0	0	26
Fc1cccc(COc2ccc(Nc3ncnc4cc[nH]c34)cc2Cl)c1	0	19	34	2	9	4	5	21	15	20	13	25	16	33	0	0	35	9	11	2
COc1ccc(NC(=O)Nc2ccc(C)c(-c3ccc(C(=O)Nc4ccncc4)cc3)c2)cc1 [GSK1398475]	0	10	19	3	0	50	0	31	0	8	16	2	1	0	0	0	0	0	0	0
Cn1cc(-c2ccc3c(c2)CCN3C(=O)Cc2cccc(C(F)(F)F)c2)c2c(N)ncnc21 [GSK2606414]	0	16	9	0	0	14	78	28	18	0	75	1	3	9	4	13	0	16	0	25
c1ccc(-c2ccc3c(-c4ccnc(Nc5ccc6c(c5)OCCO6)n4)cnn3n2)cc1 [GW818941]	0	1	17	8	0	20	1	37	15	12	3	9	0	0	28	10	5	33	0	10
CS(=O)(=O)CCNCc1nc(-c2ccc3ncnc(Nc4ccc(OCc5cccc(F)c5)c(Cl)c4)c3c2)cs1.Cl [GW583340]	0	0	0	0	0	1	0	10	0	17	2	42	6	1	5	0	0	10	0	0
Oc1ccc2ncnc(Nc3ccc(OCc4ccccc4)cc3)c2c1 [GI262866]	0	11	26	0	10	18	12	18	4	10	1	100	6	0	0	0	0	8	0	4
Cl.Cn1ccc(-c2cccc(Nc3ccnc4cc(-c5nccs5)ccc34)c2)n1 [GW525701]	5	0	61	45	4	18	5	14	22	0	0	16	23	0	26	39	0	0	0	24
Fc1ccc(Nc2nccc(-c3c(-c4ccc(Cl)cc4)nn4ncccc34)n2)cc1F [GW829058]	0	0	0	1	20	18	9	0	10	7	0	12	29	37	20	33	14	25	3	2
CN1CCC(n2cnc(-c3ccc(F)cc3)c2-c2ccnc(NC3CCNCC3)n2)CC1 [SB-229482]	0	0	0	11	0	46	20	25	8	22	0	0	45	7	35	25	0	14	0	1
O=C(Nc1n[nH]c2nc(-c3ccco3)c(Br)cc12)c1ccc(CN2CCCC2)cc1.O=C(O)[C@H](O)[C@@H](O)C(=O)O [SB-742352]	0	0	0	42	0	17	28	0	0	0	33	47	0	0	0	0	12	10	8	0
Nc1nc(-c2ccccn2)c(-c2ccnc3ccccc23)s1 [GW548057]	1	0	66	20	0	15	23	19	0	27	16	15	2	14	27	33	1	12	0	21
FC(F)(F)c1cc(Nc2nccc(-c3c(-c4ccc(Cl)cc4)nn4ncccc34)n2)ccc1Cl [GW829351]	26	0	14	0	0	1	0	0	0	0	0	6	0	0	50	0	0	0	0	0
Nc1nccc2scc(-c3ccc4c(c3)CCN4C(=O)Cc3cc(F)ccc3F)c12 [GSK2587663]	0	1	10	6	16	18	65	25	3	0	83	3	0	0	28	12	16	14	0	15
CSc1nn2c(=O)cc(N3CCOCC3)nc2n1Cc1cccc(Cl)c1Cl [GSK2347225]	0	23	0	31	8	6	11	34	28	19	0	20	7	0	15	0	46	17	0	11
Cl.c1ccc(Cn2ccc3cc(Nc4ncnc5ccccc45)ccc32)cc1 [GW275568]	0	17	0	0	0	20	15	20	0	0	26	54	21	32	1	0	14	4	0	6
FC(F)(F)c1ccc(-c2cc(-c3c[nH]nc3-c3ccccn3)ccn2)cc1 [GW599550]	8	12	31	0	0	18	14	25	5	25	0	25	2	0	26	15	31	14	0	20
CCn1c(-c2ccncc2)nc2cnccc21 [SB-735216]	0	0	18	1	27	6	0	12	20	0	0	15	10	14	31	13	2	0	11	0
Cn1ccc2ncnc(Nc3ccc(Oc4cccc(Cl)c4)c(Cl)c3)c21	0	11	11	27	2	0	10	0	18	3	0	47	0	40	3	0	0	0	1	19
